{
  "source": "PubChem BioAssay AID651568",
  "about": "(National Center for Advancing Translational Sciences (NCATS), 2012)",
  "note": "About 55 (5%) of roughly 1,200 compounds were called active. Entries that show only a call come without a potency. About 15% were inconclusive and are not listed. This is one part of a sample in which actives are shown more often than they occur. The call rests on the fitted dose curve; in most records, active means well fitted inhibition curve with a large enough effect; inconclusive means small, poorly fitted or top-dose-only effect; inactive means no such curve, though single readings can be large or run the other way. Potency means the concentration at half of the fitted maximal effect.",
  "data": [
    {"test": "qHTS Assay to Find Inhibitors of Chronic Active B-Cell Receptor Signaling: Hit Validation in Renilla Reporter Assay; further: nearly all actives have a fitted effect of over 70% in size", "conditions": "TMD8 IkB-Renilla luciferase reporter, NF-kB signaling; series mostly up to 57.5 µM", "outline": "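Orthogonal secondary test of primary-screen hits in ABC-DLBCL cells carrying constitutively expressed IkB-Photinus and Renilla luciferase reporters, read by Dual-Glo luminescence; luciferases differ from the primary assay's click beetle enzymes, to exclude assay-specific artifacts.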", "values": [
      {"smiles": "CN(C)c1nc(=Nc2cccc(Cl)c2)ss1", "Potency": "10.7 µM (active)"},
      {"smiles": "Cc1ccc(NS(=O)(=O)c2ccc(-c3cnc(C4CC4)o3)cc2)c(C)c1", "Potency": "inactive"},
      {"smiles": "COc1ccc(-c2sc3cc(OC)c(OC)cc3c2C#CC(C)(C)O)cc1", "Potency": "inactive"},
      {"smiles": "CCOc1ccc(N(CC(=O)Nc2ccccc2C)S(=O)(=O)c2c(C)noc2C)cc1", "Potency": "inactive"},
      {"smiles": "Cc1ccc(C)c(Cn2c(=O)n(-c3ccc(CC(=O)NCc4ccco4)cc3)c(=O)c3sccc32)c1", "Potency": "inactive"},
      {"smiles": "CCOC(=O)c1c(C)[nH]c(C(=O)N/N=C/c2ccc(Br)cc2)c1C", "Potency": "10.7 µM (active)"},
      {"smiles": "COc1ccc(Nc2cc3n(c(=O)n2)CCc2cc(OC)c(OC)cc2-3)c(C)c1", "Potency": "inactive"},
      {"smiles": "CCC(=NCCc1c(C)[nH]c2ccc(C)cc12)C1=C(O)CC(c2ccccc2)CC1=O", "note": "(stereo not given)", "Potency": "inactive"},
      {"smiles": "CNCc1ccccc1Sc1ccc(O)c(O)c1", "Potency": "10.7 µM (active)"},
      {"smiles": "CCc1c(C)c(C#N)c2nc3ccccc3n2c1Cl", "Potency": "0.953 µM (active)"},
      {"smiles": "Cc1ccc(N2C(=O)c3cccc4c(N)ccc(c34)C2=O)c2cccnc12", "Potency": "inactive"},
      {"smiles": "Cc1ccc(C(=O)Sc2cccccc2=O)cc1", "Potency": "6.75 µM (active)"},
      {"smiles": "S=c1nc2ccccc2c2nc(-c3ccccc3Cl)[nH]n12", "Potency": "inactive"},
      {"smiles": "COc1ccc(C2CC(c3ccc(OC)c(OC)c3)=NN2C(=O)c2ccccc2)cc1", "note": "(stereo not given)", "Potency": "inactive"},
      {"smiles": "O=C(Cc1ccc(-n2c(=O)c3ccccc3n(Cc3ccccc3F)c2=O)cc1)NCC1CCCO1", "note": "(stereo not given)", "Potency": "inactive"},
      {"smiles": "COc1ccccc1-c1nnc2sc(-c3ccc(N(C)C)cc3)nn12", "Potency": "inactive"},
      {"smiles": "CCCCn1c(SCC(=O)c2cc(OC)ccc2OC)nc2cc(S(N)(=O)=O)ccc21", "Potency": "inactive"},
      {"smiles": "CCn1c2ccccc2c2cc(NC(=O)c3cc(OC)cc(OC)c3)ccc21", "Potency": "inactive"},
      {"smiles": "ClCc1nc2ccccc2c2ccccc12", "Potency": "23.9 µM (active)"},
      {"smiles": "COc1cc(/C=C2\\OC(=O)c3c(OC)cccc32)ccc1O", "Potency": "inactive"},
      {"smiles": "COc1ccccc1-c1cc(C(=O)Nc2cccnc2)no1", "Potency": "inactive"},
      {"smiles": "COc1ccc(C(=O)Nc2ccc(-n3nncc3-c3ccc(OC)c(OC)c3)cc2)cc1", "Potency": "inactive"},
      {"smiles": "CCOC(=O)C1=C(O)/C(=C/c2ccc(OCC(=O)O)c(OCC)c2)SC1=Nc1ccccc1", "Potency": "inactive"},
      {"smiles": "COc1cc(/C=N/N(C)c2ccccc2)ccc1O", "Potency": "inactive"},
      {"smiles": "O=[N+]([O-])c1ccc(Sc2nc3ccccc3o2)c([N+](=O)[O-])c1", "Potency": "3.01 µM (active)"},
      {"smiles": "COc1ccc(-c2c(-c3cc(OC)c(OC)c(OC)c3)noc2C)cn1", "Potency": "inactive"},
      {"smiles": "CC1=NN(C(N)=S)C(=O)C1N=Nc1cccc([N+](=O)[O-])c1", "note": "(stereo not given)", "Potency": "inactive"},
      {"smiles": "CCc1ccc(CNC(=O)Cc2ccc(NC(=O)C3=C(C)OCCS3)cc2)cc1", "Potency": "inactive"},
      {"smiles": "CCN(c1cccc(C)c1)S(=O)(=O)c1ccc(-c2cc(C)no2)s1", "Potency": "inactive"},
      {"smiles": "COc1ccccc1/C=N/NC(=S)Nc1cccnc1", "Potency": "inactive"},
      {"smiles": "COc1ccc([C@H]2CC(=O)C=C(c3ccc(OC)cc3OC)C2)cc1", "Potency": "inactive"},
      {"smiles": "CCc1nc2ccccc2c(C(=O)OCc2nc3ccccc3c(=O)[nH]2)c1C", "Potency": "inactive"},
      {"smiles": "CCCn1nc(Oc2nc(N(C)C)nc(N(C)C)n2)ccc1=O", "Potency": "inactive"},
      {"smiles": "COc1cc(OC)c(OC)cc1/C=C/C(=O)c1ccc(NS(=O)(=O)c2ccc(C)cc2)cc1", "Potency": "inactive"},
      {"smiles": "CCCc1noc2c1C(c1ccoc1)C(C#N)=C(N)N2", "note": "(stereo not given)", "Potency": "23.9 µM (active)"},
      {"smiles": "CCOC(=O)C(C)N1C(=O)S/C(=C/c2ccc3c(c2)n(C)c(=O)n3C)C1=O", "note": "(stereo not given)", "Potency": "inactive"},
      {"smiles": "O=C(NN=C1CCCC1)c1n[nH]c2c1CCCC2", "Potency": "inactive"},
      {"smiles": "Cc1ccc2c(c1)C(=O)C(=O)N2CC1COc2ccccc2O1", "note": "(stereo not given)", "Potency": "inactive"},
      {"smiles": "COc1ccc(S(=O)(=O)N2CCCCC2)cc1NS(=O)(=O)c1cc(Cl)ccc1Cl", "Potency": "inactive"},
      {"smiles": "COc1cc(OC)cc(-c2cc3cc4c(cc3cn2)OCO4)c1", "Potency": "inactive"}
    ]}
  ]
}
